Reference: the supplement of paper PMC10849652
The full data set covers some 8,800 targets. This sample favours those with a hit. About 0.5% of all pairs of compound and target were hits.

Tests used:
Assay in all cases: log2 fold change, soluble protein after heating vs DMSO (PISA); higher = thermal stabilisation; K562 lysate, 10 uM; active = over 0.2 and 3.5 SD of the protein, either way, in both replicates (recomputed)
erlotinib = compound: C#Cc1cccc(Nc2ncnc3cc(OCCOC)c(OCCOC)cc23)c1 [erlotinib]
Outline: (§1)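 Quantification was by TMTpro 16plex LC-MS/MS with equalised channel sums, applied to the supernatant after 21,000xg for 90 min. Samples were crude K562 extract at 1 mg/mL protein in PBS pH 7.4 with 1 mM MgCl2, treated with 10 μM compound for 30 min, heated for 3 min across 48°C-58°C, pooled and brought to 0.5% NP-40 at 4°C. Values are log-two fold changes in thermal stability relative to solvent controls, from duplicates.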

[1] = compound: C/C(=N\NC(=O)C1=CC(=CC=C1)S(=O)(=O)N2CCOCC2)/C3=C(C=CC(=C3)Cl)O
Outline: as §1

[2] = compound: C1=CC(=CC=C1C2=NC3=C(N2)C=C(C=C3)C(=O)N)OC4=CC=C(C=C4)Cl
Outline: as §1

[3] = compound: C1=CC2=C(C=CC(=C2)/C=C\3/C(=O)NC(=NCC4=CC=CS4)S3)N=C1
Outline: as §1

[4] = compound: C1=CC2=NC=CN=C2C=C1/C=C/3\C(=O)NC(=O)S3
Outline: as §1

[5] = compound: C1=CC=C(C=C1)C2=NC(=C(N2)C3=CC=NC=C3)C4=CC(=C(C=C4)Cl)O
Outline: as §1

[6] = compound: C1=CC=C2C(=C1)C3=NNC4=CC=CC(=C43)C2=O
Outline: as §1

[7] = compound: C1CCN(C1)C(=O)NC2=CC=CC(=C2)NC3=NC=C(C(=N3)NCCC4=CN=CN4)Br
Outline: as §1

[8] = compound: C1CN(CCC1(CC2=CC=C(C=C2)Cl)N)C3=NC=NC4=C3C=CN4
Outline: as §1

IRAK-1-4 Inhibitor I = compound: C1COCCN1CCN2C3=CC=CC=C3N=C2NC(=O)C4=CC(=CC=C4)[N+](=O)[O-] [IRAK-1-4 Inhibitor I]
Outline: as §1

ibrutinib = compound: C=CC(=O)N1CCC[C@@H](n2nc(-c3ccc(Oc4ccccc4)cc3)c3c(N)ncnc32)C1 [ibrutinib]
Outline: as §1

[9] = compound: CC(=O)c1cnc2ccc(-c3cc(Cl)c(O)c(Cl)c3)nc2c1N[C@H]1CC[C@H](CN(C)C)CC1
Outline: as §1

ralimetinib = compound: CC(C)(C)Cn1c(N)nc2ccc(-c3[nH]c(C(C)(C)C)nc3-c3ccc(F)cc3)nc21 [ralimetinib]
Outline: as §1

[10] = compound: CC(C)(O)CC(=O)NCCn1ccc2ncnc(Nc3ccc(Oc4cccc(C(F)(F)F)c4)c(Cl)c3)c21
Outline: as §1

[11] = compound: CC(C)C1=C2N=C(C=C(N2N=C1)NCC3=CC=CC=C3)NCCCCCCN
Outline: as §1

[12] = compound: CC1=C(C(CC(=O)N1)C2=CC=C(C=C2)C(F)(F)F)C(=O)NC3=C(C=C4C(=C3)C=NN4)F
Outline: as §1

[13] = compound: CC1=C(C2=C(C=C1)C(=O)C3=CC=CC=C3N2CCCN)C
Outline: as §1

[14] = compound: CC1=C(C=C(C=C1)NC(=O)C2=CC(=CC=C2)C(C)(C)C#N)NC3=CC4=C(C=C3)N=CN(C4=O)C
Outline: as §1

[15] = compound: CC1=C(C=C(C=C1)NC(=O)C2=CC(=CC=C2)N(C)C)NC(=O)C3=CC=C(C=C3)O
Outline: as §1

[16] = compound: CC1=CC=C(C=C1)SC2=C3C=C(SC3=CN=C2)C(=O)N
Outline: as §1

Measured: log2 fold change

PLEKHO2 (UniProt Q8TD55)
inactive: erlotinib 0.188 | [1] 0.008 | [2] -0.023 | [3] 0.106 | [4] -0.06 | [5] 0.184 | [6] -0.014 | [7] -0.075 | [8] 0.186 | IRAK-1-4 Inhibitor I -0.004 | ibrutinib 0.358 | [9] -0.102 | ralimetinib -0.11 | [10] 0.108 | [11] 0.006 | [12] 0.01 | [13] 0.069 | [14] 0.048 | [15] 0.252 | [16] -0.129

PREP (UniProt P48147)
inactive: erlotinib 0.026 | [1] -0.016 | [2] 0.028 | [3] -0.007 | [4] -0.002 | [5] 0.002 | [6] -0.002 | [7] -0.024 | [8] 0.014 | IRAK-1-4 Inhibitor I -0.007 | ibrutinib 0.019 | [9] 0 | ralimetinib 0.015 | [10] 0.004 | [11] -0.008 | [12] 0.011 | [13] -0.009 | [14] -0.006 | [15] 0.006 | [16] 0.011

PDCD10 (UniProt Q9BUL8)
inactive: erlotinib -0.029 | [1] -0.001 | [2] -0.009 | [3] -0.049 | [4] -0.028 | [5] -0.007 | [6] 0.087 | [7] 0.035 | [8] -0.025 | IRAK-1-4 Inhibitor I -0.012 | ibrutinib 0.001 | [9] 0.062 | ralimetinib 0 | [10] -0.006 | [11] -0.008 | [12] -0.02 | [13] 0.016 | [14] 0.021 | [15] -0.02 | [16] -0.02

PI4KA (UniProt P42356)
Sequence of UniProt P42356 (P42356 whole entry, looked up): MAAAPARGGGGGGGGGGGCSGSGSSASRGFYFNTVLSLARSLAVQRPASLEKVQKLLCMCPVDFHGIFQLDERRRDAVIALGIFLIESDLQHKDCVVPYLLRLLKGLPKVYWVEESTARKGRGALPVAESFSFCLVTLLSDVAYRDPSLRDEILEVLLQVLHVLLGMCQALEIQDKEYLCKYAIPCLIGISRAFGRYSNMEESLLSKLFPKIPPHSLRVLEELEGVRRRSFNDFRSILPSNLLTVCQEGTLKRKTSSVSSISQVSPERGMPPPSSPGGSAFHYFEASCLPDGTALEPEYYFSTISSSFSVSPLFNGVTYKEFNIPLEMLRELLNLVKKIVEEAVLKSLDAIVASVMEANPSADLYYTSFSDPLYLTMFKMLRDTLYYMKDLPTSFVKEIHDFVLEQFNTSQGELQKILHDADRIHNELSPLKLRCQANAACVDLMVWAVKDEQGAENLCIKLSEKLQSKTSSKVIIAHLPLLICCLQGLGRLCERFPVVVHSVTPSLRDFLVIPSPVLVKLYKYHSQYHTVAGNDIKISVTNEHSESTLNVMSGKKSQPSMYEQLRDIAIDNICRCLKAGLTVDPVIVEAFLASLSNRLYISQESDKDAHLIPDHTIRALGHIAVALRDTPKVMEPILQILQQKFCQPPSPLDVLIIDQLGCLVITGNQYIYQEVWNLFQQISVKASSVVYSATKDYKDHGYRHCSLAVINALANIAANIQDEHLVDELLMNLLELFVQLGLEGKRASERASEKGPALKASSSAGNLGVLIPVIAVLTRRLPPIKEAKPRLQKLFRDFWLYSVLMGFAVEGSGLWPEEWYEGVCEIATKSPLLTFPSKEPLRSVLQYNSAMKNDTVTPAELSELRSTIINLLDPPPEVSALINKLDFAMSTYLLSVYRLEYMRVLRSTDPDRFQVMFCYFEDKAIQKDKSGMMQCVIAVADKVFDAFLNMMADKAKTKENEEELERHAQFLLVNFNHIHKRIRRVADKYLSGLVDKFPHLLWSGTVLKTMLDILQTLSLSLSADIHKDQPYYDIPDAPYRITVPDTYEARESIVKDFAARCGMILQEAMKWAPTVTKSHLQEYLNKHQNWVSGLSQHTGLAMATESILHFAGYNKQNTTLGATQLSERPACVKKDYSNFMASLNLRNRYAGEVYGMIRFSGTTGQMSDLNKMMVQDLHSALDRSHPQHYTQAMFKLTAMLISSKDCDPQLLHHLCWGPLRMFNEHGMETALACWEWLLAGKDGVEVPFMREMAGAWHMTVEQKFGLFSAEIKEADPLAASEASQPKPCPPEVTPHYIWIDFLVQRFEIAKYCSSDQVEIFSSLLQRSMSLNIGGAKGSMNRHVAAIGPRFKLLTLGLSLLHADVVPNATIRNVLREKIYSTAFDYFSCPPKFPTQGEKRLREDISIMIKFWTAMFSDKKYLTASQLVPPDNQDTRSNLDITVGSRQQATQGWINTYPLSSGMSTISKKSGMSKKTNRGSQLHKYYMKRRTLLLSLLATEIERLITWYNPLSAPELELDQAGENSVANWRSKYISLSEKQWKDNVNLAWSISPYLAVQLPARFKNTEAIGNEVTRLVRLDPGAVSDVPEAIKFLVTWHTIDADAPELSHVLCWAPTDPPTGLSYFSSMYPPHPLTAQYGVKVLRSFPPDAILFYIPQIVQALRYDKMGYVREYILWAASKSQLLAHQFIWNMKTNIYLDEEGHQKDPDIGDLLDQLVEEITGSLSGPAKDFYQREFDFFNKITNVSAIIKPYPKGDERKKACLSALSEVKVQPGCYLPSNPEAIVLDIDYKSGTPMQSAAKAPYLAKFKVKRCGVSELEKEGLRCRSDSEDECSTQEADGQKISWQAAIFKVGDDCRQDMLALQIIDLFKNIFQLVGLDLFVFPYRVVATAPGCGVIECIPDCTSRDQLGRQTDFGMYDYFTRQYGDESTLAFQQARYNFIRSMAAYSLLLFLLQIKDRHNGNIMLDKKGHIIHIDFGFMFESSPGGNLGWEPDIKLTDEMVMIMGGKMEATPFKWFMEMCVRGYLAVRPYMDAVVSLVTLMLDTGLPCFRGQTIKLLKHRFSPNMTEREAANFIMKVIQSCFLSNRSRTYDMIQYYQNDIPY
inactive: erlotinib 0.018 | [1] -0.014 | [2] -0.055 | [3] 0.035 | [4] 0.075 | [5] -0.028 | [6] -0.027 | [7] -0.021 | [8] 0.02 | IRAK-1-4 Inhibitor I -0.003 | ibrutinib 0.012 | [9] 0.119 | ralimetinib 0.011 | [10] -0.073 | [11] -0.045 | [12] 0 | [13] -0.039 | [14] 0.032 | [15] 0.04 | [16] -0.002

PIP4P2 (UniProt Q8N4L2)
inactive: erlotinib 0.023 | [1] 0.039 | [2] -0.03 | [3] 0.032 | [4] -0.076 | [5] 0.019 | [6] -0.029 | [7] 0.034 | [8] 0.022 | IRAK-1-4 Inhibitor I -0.054 | ibrutinib 0.034 | [9] 0.138 | ralimetinib -0.025 | [10] -0.023 | [11] -0.08 | [12] -0.015 | [13] -0.061 | [14] 0.013 | [15] 0.008 | [16] -0.096

PCBD2 (UniProt Q9H0N5)
inactive: erlotinib -0.012 | [1] -0.033 | [2] 0.044 | [3] -0.022 | [4] 0.079 | [5] 0.005 | [6] -0.014 | [7] -0.018 | [8] -0.015 | IRAK-1-4 Inhibitor I -0.01 | ibrutinib 0.035 | [9] 0.02 | ralimetinib 0.051 | [10] -0.08 | [11] 0.033 | [12] 0.025 | [13] 0.022 | [14] 0.027 | [15] -0.007 | [16] -0.03

PPCDC (UniProt Q96CD2)
inactive: erlotinib -0.019 | [1] 0.075 | [2] 0.033 | [3] -0.115 | [4] 0.004 | [5] 0.002 | [6] -0.115 | [7] -0.05 | [8] 0.084 | IRAK-1-4 Inhibitor I 0.023 | ibrutinib 0.016 | [9] 0.023 | ralimetinib 0.067 | [10] -0.157 | [11] 0.064 | [12] -0.023 | [13] -0.033 | [14] 0.019 | [15] -0.041 | [16] 0.003

PPP2CA (UniProt P67775)
Sequence of UniProt P67775 (P67775 whole entry, looked up): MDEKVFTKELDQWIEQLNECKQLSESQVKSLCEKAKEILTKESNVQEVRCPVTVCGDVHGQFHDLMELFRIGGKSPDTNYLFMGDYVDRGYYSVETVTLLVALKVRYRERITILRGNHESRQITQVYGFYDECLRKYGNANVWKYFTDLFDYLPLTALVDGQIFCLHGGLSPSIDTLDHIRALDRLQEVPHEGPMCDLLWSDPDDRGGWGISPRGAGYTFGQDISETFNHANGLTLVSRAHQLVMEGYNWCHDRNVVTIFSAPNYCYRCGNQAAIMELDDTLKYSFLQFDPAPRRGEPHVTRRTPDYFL
inactive: erlotinib -0.088 | [1] 0.134 | [2] -0.057 | [3] -0.045 | [4] -0.007 | [5] 0.064 | [6] 0.016 | [7] 0.106 | [8] -0.027 | IRAK-1-4 Inhibitor I -0.041 | ibrutinib 0.042 | [9] 0.009 | ralimetinib 0.007 | [10] 0.083 | [11] -0.012 | [12] -0.017 | [13] -0.034 | [14] -0.047 | [15] -0.003 | [16] 0.036

PRMT5 (UniProt O14744)
inactive: erlotinib 0.002 | [1] 0 | [2] 0.032 | [3] 0.006 | [4] 0.007 | [5] 0.017 | [6] 0.017 | [7] 0.012 | [8] 0.019 | IRAK-1-4 Inhibitor I 0.003 | ibrutinib 0.004 | [9] -0.002 | ralimetinib -0.015 | [10] 0.004 | [11] -0.004 | [12] -0.015 | [13] -0.008 | [14] 0.001 | [15] -0.01 | [16] 0.022

POLA1 (UniProt P09884)
Sequence of UniProt P09884 (P09884 whole entry, looked up): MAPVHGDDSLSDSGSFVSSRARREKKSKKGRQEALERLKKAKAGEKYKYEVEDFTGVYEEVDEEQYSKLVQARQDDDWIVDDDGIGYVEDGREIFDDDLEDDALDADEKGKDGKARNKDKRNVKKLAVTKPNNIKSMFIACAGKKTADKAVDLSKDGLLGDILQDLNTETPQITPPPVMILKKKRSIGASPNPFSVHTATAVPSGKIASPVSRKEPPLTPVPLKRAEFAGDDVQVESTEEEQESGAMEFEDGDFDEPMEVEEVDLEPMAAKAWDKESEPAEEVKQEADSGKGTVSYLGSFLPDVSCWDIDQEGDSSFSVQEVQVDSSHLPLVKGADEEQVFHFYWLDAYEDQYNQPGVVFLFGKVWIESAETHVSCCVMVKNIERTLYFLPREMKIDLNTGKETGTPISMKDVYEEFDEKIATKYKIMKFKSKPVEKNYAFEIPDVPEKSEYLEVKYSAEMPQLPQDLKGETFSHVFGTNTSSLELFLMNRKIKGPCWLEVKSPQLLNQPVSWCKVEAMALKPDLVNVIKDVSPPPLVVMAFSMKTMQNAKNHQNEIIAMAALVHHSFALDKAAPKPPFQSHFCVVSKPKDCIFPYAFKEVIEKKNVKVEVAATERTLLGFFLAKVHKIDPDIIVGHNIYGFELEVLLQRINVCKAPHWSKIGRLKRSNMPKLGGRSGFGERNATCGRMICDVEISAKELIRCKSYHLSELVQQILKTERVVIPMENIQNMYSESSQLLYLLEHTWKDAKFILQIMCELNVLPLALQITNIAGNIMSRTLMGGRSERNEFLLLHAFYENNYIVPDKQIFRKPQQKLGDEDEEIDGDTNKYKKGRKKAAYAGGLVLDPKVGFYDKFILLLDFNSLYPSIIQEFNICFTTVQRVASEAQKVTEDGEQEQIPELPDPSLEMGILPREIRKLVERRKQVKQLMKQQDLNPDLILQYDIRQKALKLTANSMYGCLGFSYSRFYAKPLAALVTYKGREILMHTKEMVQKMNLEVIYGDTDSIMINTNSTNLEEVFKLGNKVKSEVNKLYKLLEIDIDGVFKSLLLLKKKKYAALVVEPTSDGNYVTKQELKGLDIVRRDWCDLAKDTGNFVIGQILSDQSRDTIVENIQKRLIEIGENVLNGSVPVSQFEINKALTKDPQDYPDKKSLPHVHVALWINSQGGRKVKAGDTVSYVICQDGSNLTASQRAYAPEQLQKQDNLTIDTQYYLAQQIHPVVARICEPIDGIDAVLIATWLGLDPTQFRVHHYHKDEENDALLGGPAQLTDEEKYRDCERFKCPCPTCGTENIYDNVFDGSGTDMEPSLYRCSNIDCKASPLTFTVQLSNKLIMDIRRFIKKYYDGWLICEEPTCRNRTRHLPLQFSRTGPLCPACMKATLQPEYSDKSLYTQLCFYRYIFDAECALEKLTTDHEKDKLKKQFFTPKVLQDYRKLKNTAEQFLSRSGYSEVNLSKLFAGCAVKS
inactive: erlotinib 0.009 | [1] -0.039 | [2] -0.02 | [3] -0.015 | [4] -0.036 | [5] 0.084 | [6] -0.005 | [7] -0.034 | [8] 0.015 | IRAK-1-4 Inhibitor I -0.003 | ibrutinib 0 | [9] -0.013 | ralimetinib -0.032 | [10] 0.003 | [11] 0.001 | [12] 0.007 | [13] -0.001 | [14] 0.02 | [15] 0.022 | [16] -0.016

PRC1 (UniProt O43663)
Sequence of UniProt O43663 (O43663 whole entry, looked up): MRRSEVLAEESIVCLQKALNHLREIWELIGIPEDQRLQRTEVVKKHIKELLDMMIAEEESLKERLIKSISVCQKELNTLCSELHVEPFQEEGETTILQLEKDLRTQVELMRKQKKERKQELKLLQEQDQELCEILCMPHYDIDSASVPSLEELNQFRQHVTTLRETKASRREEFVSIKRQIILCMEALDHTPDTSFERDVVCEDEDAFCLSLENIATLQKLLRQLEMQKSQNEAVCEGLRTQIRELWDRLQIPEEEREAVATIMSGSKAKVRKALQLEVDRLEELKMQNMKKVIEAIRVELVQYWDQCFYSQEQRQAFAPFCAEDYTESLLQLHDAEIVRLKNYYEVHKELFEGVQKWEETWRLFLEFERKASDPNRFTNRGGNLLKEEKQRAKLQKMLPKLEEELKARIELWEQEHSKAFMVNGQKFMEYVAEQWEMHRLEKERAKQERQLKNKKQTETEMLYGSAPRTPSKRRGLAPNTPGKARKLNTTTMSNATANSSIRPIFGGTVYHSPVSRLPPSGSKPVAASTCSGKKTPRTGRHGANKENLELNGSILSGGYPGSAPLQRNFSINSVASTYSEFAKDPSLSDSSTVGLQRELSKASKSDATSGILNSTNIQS
inactive: erlotinib 0.026 | [1] 0.027 | [2] 0.013 | [3] -0.026 | [4] -0.004 | [5] 0.059 | [6] -0.054 | [7] -0.011 | [8] 0.126 | IRAK-1-4 Inhibitor I 0.008 | ibrutinib -0.007 | [9] 0.009 | ralimetinib -0.016 | [10] 0.01 | [11] 0.01 | [12] 0.039 | [13] -0.006 | [14] 0.025 | [15] 0.021 | [16] 0.059

PPIL3 (UniProt Q9H2H8)
Sequence of UniProt Q9H2H8 (Q9H2H8 whole entry, looked up): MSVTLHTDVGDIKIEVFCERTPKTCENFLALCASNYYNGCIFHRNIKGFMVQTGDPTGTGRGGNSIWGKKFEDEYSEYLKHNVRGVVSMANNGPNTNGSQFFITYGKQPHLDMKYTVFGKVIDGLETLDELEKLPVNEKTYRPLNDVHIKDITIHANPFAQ
inactive: erlotinib 0.022 | [1] 0.071 | [2] 0 | [3] -0.016 | [4] -0.039 | [5] -0.012 | [6] -0.028 | [7] -0.004 | [8] 0.071 | IRAK-1-4 Inhibitor I 0.03 | ibrutinib 0.044 | [9] 0.029 | ralimetinib -0.023 | [10] -0.028 | [11] 0.022 | [12] 0.001 | [13] 0.003 | [14] 0.011 | [15] 0.009 | [16] 0.005

PUF60 (UniProt Q9UHX1)
inactive: erlotinib 0.001 | [1] 0.003 | [2] -0.01 | [3] 0.011 | [4] -0.018 | [5] -0.018 | [6] 0.01 | [7] 0.003 | [8] 0.003 | IRAK-1-4 Inhibitor I -0.023 | ibrutinib 0.011 | [9] -0.004 | ralimetinib -0.034 | [10] 0.013 | [11] 0.018 | [12] -0.02 | [13] 0.009 | [14] -0.003 | [15] -0.001 | [16] 0.004

PLEKHF1 (UniProt Q96S99)
Sequence of UniProt Q96S99 (Q96S99 whole entry, looked up): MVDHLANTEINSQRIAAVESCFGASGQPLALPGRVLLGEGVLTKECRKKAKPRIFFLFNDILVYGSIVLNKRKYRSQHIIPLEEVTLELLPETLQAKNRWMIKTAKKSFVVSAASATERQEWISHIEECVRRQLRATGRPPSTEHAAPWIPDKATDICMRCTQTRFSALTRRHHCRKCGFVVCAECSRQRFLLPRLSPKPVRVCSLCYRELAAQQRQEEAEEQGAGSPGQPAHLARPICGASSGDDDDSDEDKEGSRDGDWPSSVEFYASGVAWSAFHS
inactive: erlotinib 0.027 | [1] 0.032 | [2] -0.067 | [3] 0.006 | [4] 0.05 | [5] 0.017 | [6] -0.019 | [7] -0.032 | [8] 0.029 | IRAK-1-4 Inhibitor I -0.024 | ibrutinib -0.004 | [9] 0.015 | ralimetinib 0.053 | [10] -0.042 | [11] 0.002 | [12] -0.069 | [13] -0.025 | [14] -0.002 | [15] -0.017 | [16] 0.015

PYURF (UniProt Q96I23)
Sequence of UniProt Q96I23 (Q96I23 whole entry, looked up): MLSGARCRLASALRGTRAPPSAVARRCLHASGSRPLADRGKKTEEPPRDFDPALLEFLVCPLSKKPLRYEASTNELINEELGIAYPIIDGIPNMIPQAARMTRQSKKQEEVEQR
inactive: erlotinib -0.019 | [1] 0.113 | [2] 0.117 | [3] 0.056 | [4] 0.087 | [5] -0.09 | [6] -0.108 | [7] 0.035 | [8] 0.07 | IRAK-1-4 Inhibitor I -0.086 | ibrutinib 0.189 | [9] -0.026 | ralimetinib -0.005 | [10] 0.079 | [11] 0.016 | [12] 0.058 | [13] -0.05 | [14] 0.084 | [15] 0.012 | [16] -0.026

PPIL2 (UniProt Q13356)
inactive: erlotinib -0.03 | [1] 0.02 | [2] 0.007 | [3] 0.021 | [4] -0.002 | [5] 0.039 | [6] -0.045 | [7] -0.036 | [8] 0.003 | IRAK-1-4 Inhibitor I -0.016 | ibrutinib -0.002 | [9] -0.003 | ralimetinib 0.02 | [10] 0.025 | [11] 0.046 | [12] 0.011 | [13] -0.017 | [14] 0.033 | [15] 0.003 | [16] 0.005
